# The entries come from a sample that favours hits as a whole.
# KDM5B inhibitor – Primary screen for KDM5B Histone Demethylases FDH-coupled qHTS; AID 1347165, 2019; 220,000 tested, 2.6% active; KDM5B demethylase, FDH-coupled NADH fluorescence (FDH is formaldehyde dehydrogenase); Potency, µM (titrated, usually from 57.7 µM), hits mostly inhibitors; active = well fitted inhibition curve with a large enough effect; also: 0% is about no effect; nearly all actives have a fitted effect of over 70% in size
# Target sequence (Q9UGL1 whole entry, looked up): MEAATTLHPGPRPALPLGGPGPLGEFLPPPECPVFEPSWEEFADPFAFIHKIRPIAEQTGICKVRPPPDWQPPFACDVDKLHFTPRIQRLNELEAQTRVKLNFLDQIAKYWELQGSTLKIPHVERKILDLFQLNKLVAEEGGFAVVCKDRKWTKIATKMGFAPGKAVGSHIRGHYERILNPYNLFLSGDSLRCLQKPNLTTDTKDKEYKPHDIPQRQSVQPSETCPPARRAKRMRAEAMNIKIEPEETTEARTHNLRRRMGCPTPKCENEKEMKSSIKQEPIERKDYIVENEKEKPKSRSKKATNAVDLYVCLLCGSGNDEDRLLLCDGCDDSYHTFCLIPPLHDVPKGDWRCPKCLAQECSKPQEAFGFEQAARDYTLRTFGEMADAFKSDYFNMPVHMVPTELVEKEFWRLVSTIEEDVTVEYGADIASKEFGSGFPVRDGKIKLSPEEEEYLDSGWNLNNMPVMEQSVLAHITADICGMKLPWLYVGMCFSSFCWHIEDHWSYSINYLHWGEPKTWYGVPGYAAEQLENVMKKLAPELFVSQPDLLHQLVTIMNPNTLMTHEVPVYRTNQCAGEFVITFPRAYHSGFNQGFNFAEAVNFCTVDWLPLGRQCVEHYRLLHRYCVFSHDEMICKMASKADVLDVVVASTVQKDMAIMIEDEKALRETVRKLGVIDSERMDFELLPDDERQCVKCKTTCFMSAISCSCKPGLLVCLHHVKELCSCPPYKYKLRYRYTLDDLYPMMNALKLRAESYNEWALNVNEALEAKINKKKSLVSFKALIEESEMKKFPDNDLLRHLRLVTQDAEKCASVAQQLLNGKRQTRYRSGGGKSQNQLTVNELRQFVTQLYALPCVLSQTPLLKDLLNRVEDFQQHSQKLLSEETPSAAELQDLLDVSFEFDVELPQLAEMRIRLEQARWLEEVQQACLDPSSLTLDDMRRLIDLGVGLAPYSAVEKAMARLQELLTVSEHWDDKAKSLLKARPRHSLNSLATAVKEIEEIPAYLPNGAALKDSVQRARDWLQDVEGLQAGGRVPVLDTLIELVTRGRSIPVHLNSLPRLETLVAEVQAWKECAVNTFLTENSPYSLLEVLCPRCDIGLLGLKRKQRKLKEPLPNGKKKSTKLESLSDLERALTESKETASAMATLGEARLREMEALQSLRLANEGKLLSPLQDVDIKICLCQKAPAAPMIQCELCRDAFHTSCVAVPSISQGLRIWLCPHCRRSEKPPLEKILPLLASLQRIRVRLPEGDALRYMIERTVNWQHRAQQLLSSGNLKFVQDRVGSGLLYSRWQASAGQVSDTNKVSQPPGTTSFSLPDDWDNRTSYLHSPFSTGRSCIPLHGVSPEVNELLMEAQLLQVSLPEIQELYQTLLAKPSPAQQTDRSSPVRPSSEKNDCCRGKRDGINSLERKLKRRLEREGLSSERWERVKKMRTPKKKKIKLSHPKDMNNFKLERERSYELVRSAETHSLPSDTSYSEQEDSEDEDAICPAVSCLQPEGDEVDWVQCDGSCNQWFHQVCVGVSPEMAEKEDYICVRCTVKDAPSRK
#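 Coupled FDH/NAD⁺ fluorescence readout. KDM5BΔAP 200 nM final; compound titration, 10 min RT preincubation; substrate mix 12.5 µM H3K4me3, 25 µM 2-OG, 50 µM Fe(II), 100 µM ascorbate, 0.25 mM NAD⁺, 0.25 U/mL FDH; ΔRFU over 30 min.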
# Active calls of the source: *; i = inactive. Potency is read from the fitted curve at half-maximal effect.
SMILES,KDM5B inhibitor
CCN1CCc2c(sc(NC(=O)Nc3ccc(Cl)cc3)c2C(N)=O)C1,i
Cc1cccc(C(=O)N2CCCC(c3nc(C4CCOCC4)no3)C2)c1 (centres undefined),i
COc1ccc(-c2noc([C@@H]3CCCN3Cc3ccccc3OC)n2)cn1,i
O[C@@H]1C[C@@H](c2nc(-c3ccccn3)no2)N(Cc2cccc(OC(F)(F)F)c2)C1,i
COc1ccc(C(=O)N2CCC3(CC2)CC(=O)Nc2ccccc2O3)cc1,i
COC(=O)c1sc(NC(=O)CN2CCc3ccccc32)c(C(=O)OC)c1C,i
Cn1cc2c3c(cccc31)CN(C(=O)c1ccccc1Cl)CC2,i
CN(C)c1ccc(CN2CCCC3(C2)C(=NC2CCCC2)NC(=O)N3c2cccnc2)cc1 (centres undefined),i
C=CCNc1nc(C(=O)OCC(=O)NCC(=O)Nc2c(C)cc(C)cc2C)cs1,i
CN(C)C[C@@H]1CN(S(C)(=O)=O)C[C@H]1NC(=O)c1ccc(Cl)s1,i
O=C1N(CCc2ccccc2)CCOC12CCN([S+](=O)([O-])c1cccnc1)CC2,i
Cc1cc2nccc(-c3ccc(F)cc3)n2n1,i
O=C(O)Cn1ccc2cc(OCC3CCN(C(=O)OC4CCCC4)CC3)cnc21,35µM*
CC(=O)Nc1ccc(-c2csc(NC3CC3)n2)c(F)c1,i
Cc1c(-c2ccccc2)oc2c(C(=O)OCC(=O)Nc3ccc(F)cc3F)cccc2c1=O,i
COc1ccc(-c2[nH]nc3ncc(C(=O)Nc4ccn(C)n4)nc23)c(C)c1,i
CC(Sc1nnc(Nc2cccc(Cl)c2)s1)C(=O)N(C)c1ccccc1 (centres undefined),i
CCc1ccc(C(=O)N2CCC[C@H]2c2nc(-c3ccc(OC)c(OC)c3)no2)cc1,i
N#Cc1ccc(OCCOc2ccc3ccc(=O)oc3c2)cc1,i
O=C(Cc1cccs1)Nc1c(NCC2CCCCC2)c2ccccc2oc1=O,i
COCc1nc2nccc(-c3ccc(OC)cc3)n2n1,i
C/C(=N/NC(=O)C1CC1c1ccccc1)c1ccc(CC(C)C)cc1 (centres undefined),i
Cc1cc(C)c(NC(=O)c2cnc3ccccc3n2)c(C)c1,i
CC(=O)c1ccc(NC(=O)[C@@]2(CC(=O)O)CC(c3ccc(C)cc3)=NO2)cc1,i
Cc1ccc(-c2cc3c(=O)n(CCNC(=O)c4ccc(N(C)C)cc4)ccn3n2)c(C)c1,28µM*
SMILES,KDM5B inhibitor
O=C(O)c1cccc(CN2CC(COc3ccccc3)C3(C2)CN(c2ccccc2)C3)c1 (centres undefined),i
CCOc1cccc2cc(-c3nc(-c4ccc(OC)c(F)c4)no3)c(=O)oc12,i
COc1ccc(CNC(=O)C[C@@H]2C[C@H]3O[C@H](CNC4CCCC4)[C@@H](O)[C@H]3O2)cc1,i
CCOc1cc(/C=C/C(=O)c2ccc(Cl)c(Cl)c2)ccc1O,i
Cc1ccc(C(=O)N2CCCn3cc(-c4cccc(C#N)c4)nc32)cn1,28µM*
Cn1cccc1CN1CCC2(CC1)CN(c1ncccn1)CC2CO (centres undefined),32µM*
COc1ccccc1/C=C/CN1CC[C@@H](c2ccc3c(c2)OCO3)[C@H](O)C1,i
COc1ccc(OC2CCN(C(C)=O)CC2)c(C(=O)NC(C)Cc2cccs2)c1 (centres undefined),28µM*
O=c1c(C(F)(F)F)cccn1Cc1coc(-c2cccc(F)c2)n1,i
CC(C)(C)C(=N)N,i
Cn1ccc(C(=O)NCc2nnc3n2C(C(=O)NCc2ccc(F)cc2)CC3)n1 (centres undefined),i
CC(=O)Nc1ccc(CNC2CCC(C)CC2)cc1 (centres undefined),i
CN(C(=O)Cc1cccs1)C1(C(=O)NC2CCCCC2)CCCCC1,i
COC[C@@H]1CN(c2cnccn2)C[C@H]1C(=O)NCCc1ccccn1,20µM*
CC(O)CNc1nc2c(c(=O)n(C)c(=O)n2C)n1Cc1ccc(Cl)c(Cl)c1 (centres undefined),i
O=C(c1ccc(Cl)cc1)N1CC2(CCCN(CC3CC3)C2)Cc2ccccc21 (centres undefined),i
Cc1ccc(C)c(NS(=O)(=O)c2ccc(N3CC(C(=O)O)CC3=O)cc2)c1 (centres undefined),i
O=C(NCCn1cc(-c2cncnc2)nn1)c1ccc(F)cc1,i
COc1ccccc1-c1ccc2ncc(Nc3ccc4c(c3)OCO4)n2n1,i
CC1(c2ccccc2)N(Cc2ccccc2)C(=O)OC12CCN(Cc1ccncc1)CC2 (centres undefined),i
Cc1cn2nc(C(=O)NCc3cc(F)cc(F)c3)cc2c(N(C)Cc2ccccc2)n1,20µM*
NC(=O)c1ccccc1NC(=O)C1(c2ccccc2)CCCC1,i
O=C(Nc1cccn2nc(C3CCC3)nc12)c1ccc(F)cc1Cl,i
CCOc1cc(/C=N/O)ccc1O,i
CC(C)(C)c1ccc(C2CCCN2CC(=O)N2CCCCC2)cc1 (centres undefined),i
SMILES,KDM5B inhibitor
CC1(CNC(=O)c2ccc3c(c2)OCO3)CCOCC1,i
O=C(O)Cn1ccc2cc(OCc3cccc(-c4ccc(F)cc4F)c3)cnc21,35µM*
CN(C)Cc1nnc(C2CC(NC(=O)c3ccc4c(c3)CCC4)C2)n1C (centres undefined),i
Cn1c(=O)c2c(ncn2Cc2ccc(Br)cc2)n(C)c1=O,i
CCc1c(C)sc(NC(=O)/C=C/c2ccccc2)c1C#N,i
CC1CCCN1C(=O)c1cc(-c2cnn(C(C)C)c2)nc2cc(F)ccc12 (centres undefined),28µM*
Cc1cccc(NC(=O)COc2ncnc3ccc(Br)cc23)c1C,i
N#Cc1ccc(CN2CCCC3(C2)NC(=O)c2ccccc2O3)cc1 (centres undefined),i
Cc1ccsc1C(=O)NC1CCc2nn(CC3CC3)c(=O)n2CC1 (centres undefined),i
O=C(NCc1cccs1)c1cc(-c2cccc(C(F)(F)F)c2)c2nncn2n1,50µM*
Cc1ccc(CN2CCC3(CC2)COc2ccccc2CN3)cc1,i
COc1cccc(C(=O)NCCn2ccn3nc(-c4ccc(C)c(C)c4)cc3c2=O)c1OC,35µM*
CC(=O)N1CCCN(C(=O)c2ccc3c(c2)NC(C)(CCCCc2ccccc2)CO3)CC1 (centres undefined),i
Cc1c(C(=O)c2ccc(Cl)cc2)oc2cc(NC(=O)c3ccncc3)ccc12,i
CN1CCC2(C1)CN(CC1CCOCC1)c1ccc(C(=O)NCCOc3ccccc3)cc12 (centres undefined),22µM*
O=S(=O)(NC1CCN(S(=O)(=O)c2ccc(Br)cc2)CC1)c1cccs1,i
O=C(NCc1ccc(F)cc1)c1cnc2n[nH]c(-c3ccccc3)c2n1,i
Nc1cccc(OC2CCCC2)c1,i

# Source: PubChem BioAssay
